What follows are sequences tested on LXRb homodimer (NR concentration 270 nM) (assay: PBM binding z-score (relative to random genomic background probes); higher = stronger binding; sequences stand for … in GC…GCGATTGACAGCGTAGAATGAAGG).
In short: (§1)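 Random background probes are the reference for binding z-scores. These scores derive from regression-normalized fluorescence on custom Agilent 4×180K protein-binding microarrays incubated 1 h with ligand-free nuclear receptor dimers. Binding was detected with antibodies against each partner (one per run).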

Sequence | PBM binding z-score
TATACAGGGTCAAAGGCCCGAGTACGAATGTCGA | 2
TCTTGTAGCTCAAGCAGGTTAAGAAAGCCTGAGT | -0.909
TCTTGTGGATCAAAGGTTAAGAAAGCCGAAGCCT | 0.0498
TCTTGTAGTTCAAGCAGGTTAAGAAAGCCTGAGT | -0.0715
CCTACTGGGCCAAAGGTCACTGATTCCAATGCTC | 0.63
TCTGCAAGGTCAACGATGGTCAGCTAATCTGCTA | 0.582
GCAGACAGGTGAAACGAAGGTAACTCAGGGTGGC | -1.08
ATCGAAAGCTCGAAGGTGAGTATACCCACCCGAA | -0.832
CATACAGGGTCAGCAAGGCCAGAGTAGGGACGGC | -0.0671
TCATATCGGTAAAGGTGAAAGTCGAACGATATGA | -0.304
CCTTACGGGTCACTGACAGGCTATAGCATTTGGA | -0.0175
GTACCAAGCTGAATAGGTCGTTGATGAGTAGGCG | -1.03
CCTGGTAGGTCAATGGTCAGCTAAAGCAGCTCGC | 0.463
CGTCCAAGGTGAGCAGGTCAGTGAAAGCGACGTG | -1.28
TCATATAGGTAAACGTGAAAGTCGAACGATATGA | 0.105
TCGAGTGGGTTAGTCGGGGCATTCAGCCAACATA | -0.295
AGAATGAGGTTGTTAAGATCAGGGAATTGCGGTC | -0.0779
CTCGAAAGGTCGGTTAAGGTGAGTATACGGATAA | 0.111
CGTAGTTGGTCAAGGTCACACACGCTATAGGTAC | 0.592
CCTGCTAGGTCAATGGTGAGCTAAAGCAGCTCGC | -0.0982

Sequence | PBM binding z-score
CCTTACGTGTCAAGGTTATAGCACGGGTGGTACG | 0.609
CAAACTAGGTCAAGAGGTCAAAGTCCGCTTCCCG | 1.96
TAGCCTTGGTCAGATCGGGCCAGTATACGCTATA | -0.904
CCAGACAGGTGAAAGGGAACTCAGTCTGGTACGC | -0.681
TCGAGTAGGTTACCAATGGGGCAGTCAGCTTTCT | -0.413
TCTCGTAGATCAGCAGGTTAAGAAAGCTGGCCAA | -1.13
CGTCCAAGGCCAGAGAGGTCAGTGAATGCCGAGT | -0.859
CCAGACAGGTGCGAAGGTAACTCAGCCTCGATTA | -0.755
CCTATTGGGCCAAAAAGGTCATTGATGCCGATAA | 0.266
CGTCCAAGGTCAAGGTCATTGAAAGAGACTCGAA | 1.4
ATCTCTAGGTAAAGATAGTTAAGTGAATGCAAAT | 0.643
TCGTGTAGATCAAAGGTTAAGAAAGCCGAAGCCT | 0.049
ACAGACAGATGATGAAGGTAACTCAGGCTATCAT | 0.222
AGAATGAGGGCAATGAGTTGATAGCACGGGTGGC | -0.286
CCTACTGGGCCACGAAAGGTCATTTATTCAGTGA | 1.31
ACTTACGGGTCAACGAGGTTATAGAACGCGTATA | 0.433
TAGCCTAGGTCATTCAGGGGCCAGTATAGAAAGC | 0.97
GCTTACGGGTCAAAGGTTATAGCTTGAATAGAAT | 0.468
CGAACTAGGTCATGGACAGTGAATCTCCGCACGC | -0.358
CAAACTAGGTCAAAGGTCTAAGTCGAGCCAACCA | 0.734

What follows are sequences tested on PPARa:RXRa (NR concentration 270 nM, RXRa partner concentration 90 nM) in the same assay as above.
In short: as §1

Sequence | PBM binding z-score
TATACAGGGTCAAAGGCCCGAGTACGAATGTCGA | 5.84
TCTTGTAGCTCAAGCAGGTTAAGAAAGCCTGAGT | 0.461
TCTTGTGGATCAAAGGTTAAGAAAGCCGAAGCCT | 4.58
TCTTGTAGTTCAAGCAGGTTAAGAAAGCCTGAGT | 2.02
CCTACTGGGCCAAAGGTCACTGATTCCAATGCTC | 6.39
TCTGCAAGGTCAACGATGGTCAGCTAATCTGCTA | 5.41
GCAGACAGGTGAAACGAAGGTAACTCAGGGTGGC | 0.924
ATCGAAAGCTCGAAGGTGAGTATACCCACCCGAA | -0.531
CATACAGGGTCAGCAAGGCCAGAGTAGGGACGGC | 4.51
TCATATCGGTAAAGGTGAAAGTCGAACGATATGA | 2.77
CCTTACGGGTCACTGACAGGCTATAGCATTTGGA | 4.91
GTACCAAGCTGAATAGGTCGTTGATGAGTAGGCG | 0.192
CCTGGTAGGTCAATGGTCAGCTAAAGCAGCTCGC | 3.77
CGTCCAAGGTGAGCAGGTCAGTGAAAGCGACGTG | 1.73
TCATATAGGTAAACGTGAAAGTCGAACGATATGA | 1.33
TCGAGTGGGTTAGTCGGGGCATTCAGCCAACATA | 0.659
AGAATGAGGTTGTTAAGATCAGGGAATTGCGGTC | 0.298
CTCGAAAGGTCGGTTAAGGTGAGTATACGGATAA | 3.04
CGTAGTTGGTCAAGGTCACACACGCTATAGGTAC | 4.13
CCTGCTAGGTCAATGGTGAGCTAAAGCAGCTCGC | 2.57

Sequence | PBM binding z-score
CCTTACGTGTCAAGGTTATAGCACGGGTGGTACG | 1.36
CAAACTAGGTCAAGAGGTCAAAGTCCGCTTCCCG | 6.67
TAGCCTTGGTCAGATCGGGCCAGTATACGCTATA | -0.565
CCAGACAGGTGAAAGGGAACTCAGTCTGGTACGC | 1.63
TCGAGTAGGTTACCAATGGGGCAGTCAGCTTTCT | 1.05
TCTCGTAGATCAGCAGGTTAAGAAAGCTGGCCAA | 0.428
CGTCCAAGGCCAGAGAGGTCAGTGAATGCCGAGT | 2.28
CCAGACAGGTGCGAAGGTAACTCAGCCTCGATTA | -0.406
CCTATTGGGCCAAAAAGGTCATTGATGCCGATAA | 4.6
CGTCCAAGGTCAAGGTCATTGAAAGAGACTCGAA | 6.18
ATCTCTAGGTAAAGATAGTTAAGTGAATGCAAAT | -0.0582
TCGTGTAGATCAAAGGTTAAGAAAGCCGAAGCCT | 3.91
ACAGACAGATGATGAAGGTAACTCAGGCTATCAT | -0.128
AGAATGAGGGCAATGAGTTGATAGCACGGGTGGC | 1.91
CCTACTGGGCCACGAAAGGTCATTTATTCAGTGA | 4.47
ACTTACGGGTCAACGAGGTTATAGAACGCGTATA | 5.87
TAGCCTAGGTCATTCAGGGGCCAGTATAGAAAGC | 3.78
GCTTACGGGTCAAAGGTTATAGCTTGAATAGAAT | 6.66
CGAACTAGGTCATGGACAGTGAATCTCCGCACGC | 4.61
CAAACTAGGTCAAAGGTCTAAGTCGAGCCAACCA | 6.51

Reference: the supplement of paper PMC6555819
